# NPSR antag: neuropeptide S receptor (human) antagonism, cAMP; Q6W5P4; CHO-NPSR cells, cAMP TR-FRET, antagonist mode; Potency, µM (doses to about 38.3 µM), for inactives: at the top dose activity change, negative = inhibition, hits mostly inhibitors; 220,000 compounds, 1% hits; also: nearly all actives have a fitted effect of over 50% in size
# Target sequence (Q6W5P4 whole entry, looked up): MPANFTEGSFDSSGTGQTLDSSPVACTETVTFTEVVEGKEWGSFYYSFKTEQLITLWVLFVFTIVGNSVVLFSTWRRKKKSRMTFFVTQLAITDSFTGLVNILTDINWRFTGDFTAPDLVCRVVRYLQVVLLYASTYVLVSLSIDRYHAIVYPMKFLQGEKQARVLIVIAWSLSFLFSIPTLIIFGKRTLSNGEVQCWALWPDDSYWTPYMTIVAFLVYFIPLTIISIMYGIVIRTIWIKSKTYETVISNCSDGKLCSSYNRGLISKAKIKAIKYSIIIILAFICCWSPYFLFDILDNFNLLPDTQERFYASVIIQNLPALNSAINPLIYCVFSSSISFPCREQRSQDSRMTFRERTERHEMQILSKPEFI
# Tau fluor cs: counter-screen for tau fibril formation inhibitors | tau K18 P301L Alexa594 fluorescence, heparin fibrillization | Potency, µM (series often up to 57.7 µM), for the others: at the top dose activity change, negative = decrease | 280,000 compounds, 0.93% hits | AID 1463; also: nearly all actives have a fitted effect of over 55% in size
#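 Human K18 P301L tau (15 uM unlabeled plus 0.24 uM Alexa 594-labeled, final) in 100 mM sodium acetate pH 7 was mixed with compound and 20 uM heparin and incubated 6 hr at 37 C.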
# Tau ThT inhib: tau fibrillization inhibition (ThT binding); P10636; recombinant tau K18 P301L, heparin-induced fibrillization, ThT fluorescence; Potency, µM (highest dose often 57.4 µM), inactives show at the highest dose activity, negative = inhibition, hits mostly inhibitors; 270,000 compounds, 2.1% hits; AID 1460; also: nearly all actives have a fitted effect of over 55% in size
# Target sequence (P10636 561-689 P618L limits assumed): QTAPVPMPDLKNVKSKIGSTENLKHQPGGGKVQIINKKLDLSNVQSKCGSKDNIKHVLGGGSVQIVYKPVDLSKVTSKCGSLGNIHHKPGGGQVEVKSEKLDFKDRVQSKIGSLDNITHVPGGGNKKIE
#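 Using a mix of unlabeled (15 uM) and Alexa 594-labeled (0.24 uM) tau K18 P301L, heparin-triggered fibrillization over 6 hr at 37 C was scored by ThT fluorescence.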
# ALDH1A1 block: inhibitors of human aldehyde dehydrogenase 1A1; P00352; Purified ALDH1A1, NADH fluorescence, propionaldehyde substrate; Potency, µM (doses to about 75.3 µM), without a hit: at the highest dose activity, negative = inhibition, usual class: inhibitors; 220,000 compounds, 7.3% hits; AID 1030; active = well fitted inhibition curve with a large enough effect, not every such curve was filed as active; inconclusive = small, poorly fitted or top-dose-only effect, or another doubt; inactive = no such curve, though single readings can be large or run the other way;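 also: plate controls were no enzyme wells and a reference inhibitor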
# Tau fibril FP: tau fibrillization inhibition (FP); P10636; Potency, µM (top dose mostly 57.7 µM), for inactives: top-dose activity, negative = inhibition, actives largely listed as inhibitors; AID 1468; K18 P301L tau heparin fibrillization, Alexa594 FP, 6 h; 280,000 compounds, 0.39% hits; also: nearly all actives have a fitted effect of over 55% in size
#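 K18 P301L tau (15 uM unlabeled/0.24 uM Alexa 594-labeled, final) + compound + heparin 20 uM final; 100 mM NaOAc pH 7; 6 hr 37 C; ThT 30 uM final added, 1 hr RT; FP ex 555/em 632 nm.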
# HPGD inh: inhibitors of human 15-hydroxyprostaglandin dehydrogenase (HPGD). P15428. purified HPGD, NADH fluorescence kinetic, PGE2 substrate. Potency, µM, for inactives: at the highest dose activity change, negative = inhibition, most hits filed as inhibitors. 150,000 compounds, 4.3% hits. AID 894; active = well fitted inhibition curve with a large enough effect, not every such curve was filed as active; inconclusive = small, poorly fitted or top-dose-only effect, or another doubt; inactive = no such curve, though single readings can be large or run the other way
#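 NADH formation kinetics: reaction with 30 uM PGE2 and 1 mM NAD+ (final), 20 nM enzyme, Tris-HCl pH 8 with Tween 20, after 15 min compound preincubation at room temperature. Fluorescence change, last versus first of five reads.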
# The depositor's hits bear a star; u = inconclusive; x = not tested or not shown; [ ] = remark or other dose. A selection: hits, their analogues and other compounds. The true share with any hit is near 9.5%. Unless noted, calls follow the shape of the dose curve; as a rule, active = well fitted curve in the direction sought with a large enough effect; inconclusive = small, poorly fitted or top-dose-only effect, or another doubt; inactive = no such curve, though single readings can be large; an effect the other way counts as inactive or inconclusive. Unless noted, % is scaled to controls: 0 for no effect and ±100 for the full control effect; potency is read from the fitted curve at half-maximal effect.
SMILES,NPSR antag,Tau fluor cs,Tau ThT inhib,ALDH1A1 block,Tau fibril FP,HPGD inh
O=C(c1cc(Br)ccc1Cl)N1CCCC1,7.2%,-11.1%,-8.7%,-1.6%,0.1%,x
O=C(NCCSc1c[nH]c2ccccc12)c1ccccc1Cl,x,u,-16.0%,x,6.7%,x
COc1ccc(/C=N/n2c(-c3cc(C)[nH]n3)n[nH]c2=S)cc1,-25.4%,-23.2%,-20.3%,x,-11.0%,x
COC(=O)c1cccc(NC(=O)c2ccc3c(c2)C(=O)N(CC2CCCO2)C3=O)c1 (stereo not drawn),-3.2%[46.1 µM],-16.3%,-10.9%,1.41µM*,-11.5%,-8.4%
CCC(C(=O)Nc1cccc(Cl)c1C)n1nc(C)c2sc3ccccc3c2c1=O (stereo not drawn),x,-21.0%,u,x,-6.2%,x
CSc1cccc(NC(=O)c2ccc3c(c2)CCCN3S(C)(=O)=O)c1,x,u,-6.1%,x,-8.7%,x
Cc1cc(-c2nnc(CCC(=O)N3CCN(Cc4cccc(F)c4)CC3)o2)c(C)o1,-1.5%,1.5%,u,28.2µM*,-9.2%,x
COc1ccc(CNC(=O)CSc2ncc(S(=O)(=O)c3ccc(Br)cc3)c(=O)[nH]2)cc1,x,-4.2%,-6.1%,x,4.3%,x
CCCC(=O)Nc1sc(Cc2ccccc2)c(C)c1C(N)=O,17.9%,-7.9%,-7.0%,1.78µM*,3.0%,x
CC1=NC(=O)C(N=Nc2ccccc2)N1c1ccccc1 (stereo not drawn),-14.6%[46.1 µM],-11.7%,u,1.4%,u,-10.1%
COC(=O)Nc1ccc(Cc2ccncc2)cc1,14.0%,-11.9%,-12.3%,14.9%,-3.5%,x
O=C(c1ccco1)N1CCN(C(c2ccc(F)cc2)c2nnnn2Cc2cccs2)CC1 (stereo not drawn),u,-6.1%,-11.1%,u,1.2%,-4.4%
NNS(=O)(=O)c1cc(C(=O)O)cc(C(=O)O)c1,x,x,x,-10.0%[13.5 µM],x,-5.0%
O=C(O)c1ccc(COc2ccc(CO)cc2Cl)cc1,-12.9%[46.1 µM],4.5%,-2.1%,14.6%,1.5%,15.8µM*
COc1cc(-c2nc(-c3ccccc3)c(-c3ccc(Br)cc3)[nH]2)cc(OC)c1O,x,11.2µM*[quencher],u,x,4.1%,x
Nc1nc(-c2ccccc2)c(-c2ccccc2)s1,-2.0%[46.1 µM],u,-3.8%,u,12.5%,-29.4%
CC(=O)Oc1c(C)cc(Cl)cc1C(=O)Nc1ccc([N+](=O)[O-])cc1Cl,-39.8%,u,2.82µM*,13.6%,0.9%,-3.3%
COC(=O)c1cc(Cl)ccc1NC(=O)CSc1ncc(S(=O)(=O)c2ccc(Br)cc2)c(=O)[nH]1,x,-17.2%,31.6µM*,x,u,x
CCN(Cc1ccncc1)C(=O)c1ccc2c(c1)S(=O)(=O)c1ccccc1C2=O,13.5%,0.8%,-3.0%,u,1.3%,x
COc1cc(OC)c(OC)cc1NC(=O)CC1COc2ccccc2O1 (stereo not drawn),4.0%[46.1 µM],-10.1%,-8.3%,3.55µM*,3.2%,-9.4%
COc1ccc(CCNC(=O)c2ccc(Cn3c(=O)c4cccn4c4cccnc43)cc2)cc1OC,x,0.2%,-4.0%,x,-0.2%,x
C=CCNC(=O)/C=C/c1cccs1,-1.1%,-0.3%,4.0%,0.7%,-5.6%,x
CC(C)(C)c1ccc(C(=O)NCC(=O)OCc2cc(=O)n3nc(C4CC4)sc3n2)cc1,x,6.0%,-12.8%,x,1.5%,x
Cc1ccc(OCC(=O)Nc2c(C(=O)c3ccc(Cl)cc3)oc3ccccc23)cc1C,x,-6.7%,0.6%,x,1.6%,x
CN(c1ccc(O)cc1)c1nc(-c2ccccc2)cs1,-36.6%,15.8µM*[quencher],u,9.1%,u,15.8µM*
CCN(CC(=O)Nc1c(F)cccc1F)C(=O)Cc1ccccc1,6.1%,0.4%,0.0%,-0.1%,-12.7%,x
O=C(c1cccc(OC(F)F)c1)N1CCN(c2ncccn2)CC1,0.0%[46.1 µM],0.8%,-1.4%,0.1%,1.6%,-17.4%
CCn1c(/C=C/N(C(C)=O)c2ccccc2)[n+](CC)c2ccc(Cl)cc21,3.1%,-0.7%,-2.6%,2.3%,9.4%,-1.4%

# Bioassay records (PubChem)
